Results reported in PubChem BioAssay (EPA / NIEHS).
Inconclusive results are not listed. Active and inactive are the calls of the source. Rule for the calls, unless noted: active = hit-call score of the fitted dose curve at least 0.9, where 1 is the maximum; inactive = score below 0.9.

Columns and labels:
[1] = biological target: Paired box protein Pax-6 (Homo sapiens) (UniProt P26367); experiment: ATG_Pax6_CIS: Attagene CIS-FACTORIAL HepG2 Assay for human Paired Box 6 (PAX6) (AID 2282956); details: HepG2 CIS-FACTORIAL PAX6 reporter transcription, RNA readout; actives raise or lower the signal
Procedure, shortened: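 HepG2 cells transiently transfected with multiplexed cis-promoter reporter units (endogenous TF activity) were dosed for 24 h. Reporter mRNA was quantified by RT-PCR, 6-FAM labeling, HpaI digestion and capillary electrophoresis; bidirectional fitting versus DMSO baseline.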

[2] = ATG_PXRE_CIS: Attagene CIS-FACTORIAL HepG2 Assay for human Pregnane X Receptor Element (PXRE) (AID 2282957); details: HepG2 Attagene CIS-FACTORIAL PXRE reporter, mRNA; actives raise or lower the signal
Procedure, shortened: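 Multiplexed cis-reporter assay in transiently transfected human HepG2 cells; 24 h chemical exposure. Reporter transcripts quantified by RT-PCR with fluorescent labeling and capillary electrophoresis.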

[3] = ATG_PPRE_CIS: Attagene CIS-FACTORIAL HepG2 Assay for human Peroxisome Proliferator-activated Response Element (PPRE) (AID 2282958); details: HepG2 PPRE cis-element reporter, Attagene transcription factor profiling; actives raise or lower the signal
Procedure, shortened: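 DMSO served as negative control and baseline for bidirectional curve fitting. Signal came from PPRE-regulated reporter mRNA in HepG2 cells, measured 24 h post-dosing by RT-PCR, 6-FAM primer extension and capillary electrophoresis.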

[4] = ATG_RORE_CIS: Attagene CIS-FACTORIAL HepG2 Assay for human RAR-related Orphan Receptor Element (RORE) (AID 2282959); details: HepG2 Attagene cis-factorial RORE reporter, mRNA; actives raise or lower the signal
Procedure, shortened: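 Transfect HepG2 with MRTUs; treat 24 h; extract RNA; RT with oligo(dT); PCR with reporter-specific primers; 6-FAM primer extension; HpaI digest 2 h at 37 C; capillary electrophoresis. Fit vs DMSO, bidirectional.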

[5] = ATG_Sox_CIS: Attagene CIS-FACTORIAL HepG2 Assay for human SRY-box transcription factor (SOX) (AID 2282960); details: HepG2 Attagene cis-factorial SOX reporter, mRNA; actives raise or lower the signal
Procedure, shortened: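 Fluorescence-labelled cDNA fragments from reporter transcripts, sized by CE, give the signal. Cells: HepG2, transiently transfected with cis-regulated reporter units. Exposure 24 h; DMSO negative control; bidirectional curve fitting.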

[6] = biological target: Transcription factor Sp1 (Homo sapiens) (UniProt P08047); experiment: ATG_Sp1_CIS: Attagene CIS-FACTORIAL HepG2 Assay for human Specificity Protein 1 (Sp1) (AID 2282961); details: HepG2 Sp1 cis-reporter transcription, actives raise or lower the signal
Procedure, shortened: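 Chemicals are dosed onto HepG2 cells transfected with multiple cis-promoter reporter constructs, and after 24 h reporter RNA is reverse-transcribed, PCR-amplified and resolved by capillary electrophoresis for fluorescence quantitation; activity is scored up or down against DMSO.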

[7] = ATG_SREBP_CIS: Attagene CIS-FACTORIAL HepG2 Assay for human Sterol Regulatory Element Binding (SREBP) (AID 2282962); details: HepG2 Attagene cis-factorial SREBP reporter, mRNA; actives raise or lower the signal
Procedure, shortened: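 HepG2 cells transiently transfected with multiplexed cis-element reporter units report endogenous transcription factor activity. After 24 h of chemical exposure, reporter mRNA was quantified by RT-PCR, 6-FAM labelling, HpaI digestion and capillary electrophoresis; bidirectional fits used DMSO as baseline.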

[8] = biological target: Signal transducer and activator of transcription 3 (Homo sapiens) (UniProt P40763); experiment: ATG_STAT3_CIS: Attagene CIS-FACTORIAL HepG2 Assay for human Signal Transducer and Activator of Transcription 3 (STAT3) (AID 2282963); details: HepG2, Attagene cis-factorial STAT3 reporter transcription; actives raise or lower the signal
Procedure, shortened: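 HepG2 cells transiently transfected with cis-element-driven multiple reporter transcription units; after 24 h chemical exposure, reporter mRNA measured by RT-PCR, 6-FAM primer-extension labelling, HpaI digestion and capillary electrophoresis. Bidirectional fitting versus DMSO baseline.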

[9] = ATG_TA_CIS: Attagene CIS-FACTORIAL HepG2 Assay for human TA Basal Promoter (AID 2282964); details: HepG2 Attagene CIS-factorial TA basal promoter reporter; actives raise or lower the signal
Procedure, shortened: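 Cis-factorial format in HepG2: reporters report endogenous factors, not chimeric Gal4 fusions. After 24 h treatment, reporter transcripts were measured by RT-PCR-capillary electrophoresis fluorescence, analysed bidirectionally versus DMSO.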

[10] = ATG_TCF_b_cat_CIS: Attagene CIS-FACTORIAL HepG2 Assay for human T-Cell-Factor with beta-catenin (TCF/b-cat) (AID 2282965); details: HepG2 TCF/beta-catenin cis-reporter transcription, actives raise or lower the signal
Procedure, shortened: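 HepG2 cells transiently transfected with multiple cis-promoter-regulated reporter transcription units, so endogenous transcription factor activity is measured. Reporter mRNA read 24 hours after dosing by RT-PCR, fluorescent labelling and capillary electrophoresis; bidirectional fitting against DMSO.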

[11] = ATG_TAL_CIS: Attagene CIS-FACTORIAL HepG2 Assay for human TAL Basal Promoter (AID 2282966); details: HepG2 Attagene cis-factorial TAL promoter reporter; actives raise or lower the signal;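 note: background control endpoint measuring basal TAL promoter reporter mRNA not a specific factor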
Procedure, shortened: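 Steps: transfect HepG2 with multiple reporter transcription units; dose 24 h; isolate RNA, reverse-transcribe, PCR-amplify, label with 6-FAM, digest with HpaI; resolve by capillary electrophoresis. Bidirectional fitting against DMSO baseline.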

[12] = ATG_TGFb_CIS: Attagene CIS-FACTORIAL HepG2 Assay for human Transforming Growth Factor (TGF) (AID 2282967); details: HepG2 Attagene CIS TGFb reporter, mRNA transcription; actives raise or lower the signal
Procedure, shortened: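 Multiplexed cis-reporter HepG2 system, 24 h treatment; mRNA induction read by fluorescence after RT-PCR and CE; DMSO negative control, bidirectional curve fitting.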

[13] = ATG_VDRE_CIS: Attagene CIS-FACTORIAL HepG2 Assay for human Vitamin D Receptor Element (VDRE) (AID 2282968); details: HepG2 VDRE cis-reporter transcription, actives raise or lower the signal
Procedure, shortened: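 HepG2 cells transiently transfected with cis-element reporter units, dosed 24 h; reporter mRNA measured by RT-PCR, 6-FAM labeling, HpaI digestion and capillary electrophoresis. Activity fitted bidirectionally against DMSO baseline.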

[14] = biological target: Nuclear receptor subfamily 1 group I member 3 (Homo sapiens) (UniProt Q14994); experiment: ATG_CAR_TRANS: Attagene TRANS-FACTORIAL HepG2 Assay for human Constitutive Androstane Receptor (CAR) (AID 2282969; active = hit-call score of the fitted dose curve at least 0.9, where 1 is the maximum;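 note: activators raise reporter mRNA above DMSO so AC50 marks induction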); details: HepG2 Attagene TRANS-FACTORIAL CAR reporter
Procedure, shortened: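 HepG2 cells transiently transfected with multiplexed GAL4-UAS reporter units expressing chimeric NR-Gal4 proteins; compound exposure 24 h. Reporter mRNA measured by RT-PCR, 6-FAM labelling, HpaI digestion and capillary electrophoresis; gain-of-signal fitted against DMSO baseline.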

[15] = biological target: Estrogen receptor (Homo sapiens) (UniProt P03372); experiment: ATG_ERa_TRANS: Attagene TRANS-FACTORIAL HepG2 Assay for human Estrogen Receptor alpha (ERa) (AID 2282970; active = hit-call score of the fitted dose curve at least 0.9, where 1 is the maximum); details: HepG2 Attagene TRANS ERa GAL4 reporter, mRNA
Procedure, shortened: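 Multiplexed cell-based reporter format in HepG2: chimeric ERa-Gal4 protein drives GAL4-UAS reporter transcription. Fluorescent reporter mRNA quantified by capillary electrophoresis 24 hours after dosing; endpoint fitted as signal gain against DMSO.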

[16] = biological target: Steroid hormone receptor ERR1 (Homo sapiens) (UniProt P11474); experiment: ATG_ERRa_TRANS: Attagene TRANS-FACTORIAL HepG2 Assay for human Estrogen-Related Receptor alpha (ERRa) (AID 2282971; active = hit-call score of the fitted dose curve at least 0.9, where 1 is the maximum); details: HepG2 Attagene TRANS reporter, ERRa transactivation
Procedure, shortened: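 Signal gain relative to DMSO for an ERRa-Gal4 chimeric receptor, read as reporter mRNA by RT-PCR/capillary electrophoresis. Human HepG2 liver cells, transient multiplex reporter transfection, 24 h chemical exposure.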

[17] = biological target: X-box-binding protein 1 (Homo sapiens) (UniProt P17861); experiment: ATG_Xbp1_CIS: Attagene CIS-FACTORIAL HepG2 Assay for human X-box Binding Protein 1 (XBP1) (AID 2282972); details: HepG2 XBP1 cis-element reporter, Attagene multiplex; actives raise or lower the signal
Procedure, shortened: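 HepG2 cells transiently transfected with cis-regulated multiple reporter transcription units; endogenous transcription factor activity measured 24 hours after chemical dosing. Reporter mRNA quantified by RT-PCR, 6-FAM primer extension, HpaI digestion and capillary electrophoresis; bidirectional fitting versus DMSO.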

[18] = biological target: Estrogen-related receptor gamma (Homo sapiens) (UniProt P62508); experiment: ATG_ERRg_TRANS: Attagene TRANS-FACTORIAL HepG2 Assay for human Estrogen-Related Receptor gamma (ERRg) (AID 2282977; active = hit-call score of the fitted dose curve at least 0.9, where 1 is the maximum;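 note: hits increase reporter signal over DMSO so potencies reflect activators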); details: HepG2 Attagene TRANS reporter, ERRg transactivation
Procedure, shortened: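 HepG2 cells transiently transfected with multiplexed GAL4-UAS reporter units and chimeric NR-Gal4 constructs were exposed to test chemicals for 24 h. Reporter mRNA was measured by RT-PCR, 6-FAM primer extension, HpaI digestion and capillary electrophoresis; gain-of-signal versus DMSO.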

[19] = ATG_GAL4_TRANS: Attagene TRANS-FACTORIAL HepG2 Assay for GAL4 (Internal Marker) (AID 2282976; active = hit-call score of the fitted dose curve at least 0.9, where 1 is the maximum); details: HepG2 Attagene TRANS GAL4 internal marker reporter
Procedure, shortened: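 Liver HepG2 line bearing multiplexed GAL4-UAS reporter constructs; 24 h chemical treatment. Transcripts were quantified as fluorescent fragments on capillary electrophoresis after RT-PCR and HpaI cut, with activity fitted upward from DMSO.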

[20] = ATG_M_19_TRANS: Attagene TRANS-FACTORIAL HepG2 Assay for M19 Transcription Factor (Internal Marker) (AID 2282974; active = hit-call score of the fitted dose curve at least 0.9, where 1 is the maximum); details: HepG2 Attagene TRANS-FACTORIAL M19 internal marker reporter
Procedure, shortened: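 Multiplexed TRANS format: HepG2 liver cells bearing transient GAL4-UAS reporter units, chemical treatment 24 h, reporter transcripts quantified by RT-PCR plus capillary electrophoresis. DMSO defines baseline.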

Measured: AC50

Chain of Nuclear receptor subfamily 1 group I member 3 (Homo sapiens) (Q14994 whole entry, looked up, the tested form may be a part): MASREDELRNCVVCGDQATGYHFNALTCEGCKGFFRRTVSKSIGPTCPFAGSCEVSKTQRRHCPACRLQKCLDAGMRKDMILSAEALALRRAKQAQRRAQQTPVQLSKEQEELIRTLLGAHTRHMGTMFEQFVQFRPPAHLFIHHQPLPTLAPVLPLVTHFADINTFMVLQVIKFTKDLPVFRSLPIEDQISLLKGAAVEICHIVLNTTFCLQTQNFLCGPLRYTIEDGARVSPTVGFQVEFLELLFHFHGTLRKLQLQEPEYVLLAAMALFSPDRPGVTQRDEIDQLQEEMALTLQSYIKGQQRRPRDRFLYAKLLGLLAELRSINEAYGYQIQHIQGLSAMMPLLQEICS
Chain of Estrogen-related receptor gamma (Homo sapiens) (P62508 whole entry, looked up, the tested form may be a part): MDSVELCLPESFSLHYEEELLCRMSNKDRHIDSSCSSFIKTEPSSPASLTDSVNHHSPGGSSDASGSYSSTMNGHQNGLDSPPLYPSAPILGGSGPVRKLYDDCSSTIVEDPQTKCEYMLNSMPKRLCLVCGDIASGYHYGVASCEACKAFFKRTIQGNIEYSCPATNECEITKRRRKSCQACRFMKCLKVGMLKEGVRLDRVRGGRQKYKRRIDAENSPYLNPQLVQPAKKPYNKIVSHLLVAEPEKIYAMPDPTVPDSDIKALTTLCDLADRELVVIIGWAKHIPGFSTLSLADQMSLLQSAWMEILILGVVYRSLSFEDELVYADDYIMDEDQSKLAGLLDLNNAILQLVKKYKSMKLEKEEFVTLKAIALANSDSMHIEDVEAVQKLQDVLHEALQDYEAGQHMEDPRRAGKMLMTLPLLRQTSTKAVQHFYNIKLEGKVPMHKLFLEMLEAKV
Chain of Signal transducer and activator of transcription 3 (Homo sapiens) (P40763 whole entry, looked up): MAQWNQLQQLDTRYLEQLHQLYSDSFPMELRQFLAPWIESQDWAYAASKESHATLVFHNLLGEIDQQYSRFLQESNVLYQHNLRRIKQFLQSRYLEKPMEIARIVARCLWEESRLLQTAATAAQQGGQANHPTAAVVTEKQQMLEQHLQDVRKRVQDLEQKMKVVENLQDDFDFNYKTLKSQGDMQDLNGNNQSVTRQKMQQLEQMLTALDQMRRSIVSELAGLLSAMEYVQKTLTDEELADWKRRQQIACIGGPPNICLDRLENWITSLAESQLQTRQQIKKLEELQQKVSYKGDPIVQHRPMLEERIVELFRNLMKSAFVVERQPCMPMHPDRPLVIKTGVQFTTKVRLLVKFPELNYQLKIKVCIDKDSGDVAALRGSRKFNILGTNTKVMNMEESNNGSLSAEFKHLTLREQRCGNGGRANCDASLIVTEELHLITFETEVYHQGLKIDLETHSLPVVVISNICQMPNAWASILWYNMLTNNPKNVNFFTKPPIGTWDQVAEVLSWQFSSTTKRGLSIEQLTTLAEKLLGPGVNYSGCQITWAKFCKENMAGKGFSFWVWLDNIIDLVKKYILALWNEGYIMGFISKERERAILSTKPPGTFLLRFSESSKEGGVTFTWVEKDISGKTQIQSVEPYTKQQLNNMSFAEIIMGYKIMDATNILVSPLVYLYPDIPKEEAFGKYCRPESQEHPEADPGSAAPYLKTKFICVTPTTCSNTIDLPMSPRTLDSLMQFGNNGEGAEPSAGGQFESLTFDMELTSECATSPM
Chain of Transcription factor Sp1 (Homo sapiens) (P08047 whole entry, looked up): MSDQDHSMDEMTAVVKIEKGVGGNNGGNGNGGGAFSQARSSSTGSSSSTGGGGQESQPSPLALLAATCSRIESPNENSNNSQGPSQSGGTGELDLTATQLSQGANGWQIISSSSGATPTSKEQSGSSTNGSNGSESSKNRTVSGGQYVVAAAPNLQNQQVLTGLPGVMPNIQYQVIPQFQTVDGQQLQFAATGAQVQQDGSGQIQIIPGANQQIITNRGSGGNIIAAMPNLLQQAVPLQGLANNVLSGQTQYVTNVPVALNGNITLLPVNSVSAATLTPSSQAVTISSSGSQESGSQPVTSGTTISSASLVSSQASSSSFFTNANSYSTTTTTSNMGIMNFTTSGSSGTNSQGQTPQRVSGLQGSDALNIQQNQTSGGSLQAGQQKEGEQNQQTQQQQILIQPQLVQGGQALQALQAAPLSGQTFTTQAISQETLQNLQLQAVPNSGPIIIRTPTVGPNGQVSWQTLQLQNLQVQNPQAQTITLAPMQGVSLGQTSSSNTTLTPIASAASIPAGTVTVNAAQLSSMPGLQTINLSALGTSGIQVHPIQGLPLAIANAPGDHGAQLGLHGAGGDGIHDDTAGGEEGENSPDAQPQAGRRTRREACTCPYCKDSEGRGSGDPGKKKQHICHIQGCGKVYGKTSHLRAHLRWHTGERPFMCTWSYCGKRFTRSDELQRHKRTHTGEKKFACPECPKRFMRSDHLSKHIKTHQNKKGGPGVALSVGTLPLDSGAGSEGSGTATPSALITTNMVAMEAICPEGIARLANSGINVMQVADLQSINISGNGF
Chain of Paired box protein Pax-6 (Homo sapiens) (P26367 whole entry, looked up): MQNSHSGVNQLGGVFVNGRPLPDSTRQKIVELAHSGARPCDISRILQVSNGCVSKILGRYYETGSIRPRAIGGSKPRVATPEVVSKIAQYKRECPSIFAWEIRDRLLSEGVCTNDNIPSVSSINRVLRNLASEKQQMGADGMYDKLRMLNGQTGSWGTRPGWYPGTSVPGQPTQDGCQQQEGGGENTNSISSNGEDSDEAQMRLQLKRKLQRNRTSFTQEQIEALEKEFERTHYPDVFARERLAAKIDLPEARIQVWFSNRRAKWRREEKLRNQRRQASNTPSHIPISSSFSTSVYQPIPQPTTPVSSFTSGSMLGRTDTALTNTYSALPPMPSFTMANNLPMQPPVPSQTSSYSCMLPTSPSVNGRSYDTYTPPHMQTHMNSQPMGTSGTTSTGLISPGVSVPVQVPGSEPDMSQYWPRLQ
Chain of X-box-binding protein 1 (Homo sapiens) (P17861 whole entry, looked up): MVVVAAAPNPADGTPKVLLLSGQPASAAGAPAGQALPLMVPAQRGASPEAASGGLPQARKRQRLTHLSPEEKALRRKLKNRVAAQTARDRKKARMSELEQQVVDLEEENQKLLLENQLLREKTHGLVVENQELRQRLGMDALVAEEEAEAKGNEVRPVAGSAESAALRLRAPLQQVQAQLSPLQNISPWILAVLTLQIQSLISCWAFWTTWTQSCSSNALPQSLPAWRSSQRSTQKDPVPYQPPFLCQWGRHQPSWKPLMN
Chain of Estrogen receptor (Homo sapiens) (P03372 whole entry, looked up, the tested form may be a part): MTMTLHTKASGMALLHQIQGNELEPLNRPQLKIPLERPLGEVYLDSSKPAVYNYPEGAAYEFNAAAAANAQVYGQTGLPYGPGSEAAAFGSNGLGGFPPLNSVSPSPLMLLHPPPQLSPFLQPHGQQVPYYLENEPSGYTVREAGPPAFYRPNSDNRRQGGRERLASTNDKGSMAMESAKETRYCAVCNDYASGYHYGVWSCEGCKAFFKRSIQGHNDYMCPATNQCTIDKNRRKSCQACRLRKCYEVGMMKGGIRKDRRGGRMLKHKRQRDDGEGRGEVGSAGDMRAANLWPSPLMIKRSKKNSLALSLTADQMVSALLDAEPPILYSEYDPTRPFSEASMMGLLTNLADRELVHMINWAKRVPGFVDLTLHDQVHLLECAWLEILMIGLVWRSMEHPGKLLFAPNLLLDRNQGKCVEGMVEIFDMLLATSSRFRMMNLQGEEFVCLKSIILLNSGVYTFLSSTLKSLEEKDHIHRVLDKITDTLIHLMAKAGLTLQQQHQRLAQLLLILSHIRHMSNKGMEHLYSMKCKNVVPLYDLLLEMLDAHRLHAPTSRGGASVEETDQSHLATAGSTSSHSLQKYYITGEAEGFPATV
Chain of Steroid hormone receptor ERR1 (Homo sapiens) (P11474 whole entry, looked up, the tested form may be a part): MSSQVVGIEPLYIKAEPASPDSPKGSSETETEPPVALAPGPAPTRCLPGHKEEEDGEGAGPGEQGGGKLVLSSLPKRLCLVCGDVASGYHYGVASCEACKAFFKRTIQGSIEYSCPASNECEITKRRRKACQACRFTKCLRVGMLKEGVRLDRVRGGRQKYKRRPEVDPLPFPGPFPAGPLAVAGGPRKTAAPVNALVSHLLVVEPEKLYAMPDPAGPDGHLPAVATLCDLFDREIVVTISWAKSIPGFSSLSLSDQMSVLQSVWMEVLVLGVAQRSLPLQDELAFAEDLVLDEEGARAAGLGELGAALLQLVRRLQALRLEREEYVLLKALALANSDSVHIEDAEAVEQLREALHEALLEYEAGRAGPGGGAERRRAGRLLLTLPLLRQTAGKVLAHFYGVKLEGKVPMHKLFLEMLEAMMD

NC(=O)c1ccccc1Cl
active: [1] 65 µM | [2] 40.7 µM | [5] 68.9 µM | [6] 41.1 µM | [10] 65.8 µM | [13] 63.3 µM | [17] 62.6 µM
not listed: [19] | [20]
inactive: all other assays above

Cc1ccc2n[nH]nc2c1
not listed: [14] | [16] | [18] | [19] | [20]
inactive: all other assays above

CCC(=O)OCCC(C)CCC=C(C)C (configuration not stated)
active: [2] 41.1 µM
not listed: [15] | [16] | [18] | [20]
inactive: all other assays above

CC(=O)Nc1ccc(C)cc1C
not listed: [15] | [16]
inactive: all other assays above

CN(C)CCOCCN(C)C
not listed: [15] | [16] | [19]
inactive: all other assays above

C=C(C)C(=O)O
not listed: [14] | [15] | [16] | [18]
inactive: all other assays above

O=C=NC1CCC(CC2CCC(N=C=O)CC2)CC1 (configuration not stated)
inactive: [1] | [2] | [5] | [6] | [7] | [9]
active: [3] 68.9 µM | [4] 69.6 µM | [8] 164 µM | [10] 69.3 µM | [11] 26.8 µM | [12] 59.2 µM | [13] 37.5 µM | [17] 85.1 µM

COc1cc2ncnc(Nc3cccc(Cl)c3)c2cc1OC
active: [1] 25 µM | [9] 9.84 µM | [10] 6.77 µM | [11] 13.4 µM | [13] 12.7 µM | [17] 8.13 µM
not listed: [14] | [16] | [18] | [20]
inactive: all other assays above

CC(C)OP(=O)(CP(=O)(OC(C)C)OC(C)C)OC(C)C
active: [2] 7.59 µM
not listed: [11] | [14] | [16] | [18] | [20]
inactive: all other assays above

NCCCCCCN
not listed: [14] | [15] | [16] | [19] | [20]
inactive: all other assays above

CCCC(=O)c1cc(O)c(O)cc1O
not listed: [14] | [16] | [19]
inactive: all other assays above

OCCCCCO
active: [2] 76.5 µM | [15] 76.1 µM
not listed: [13] | [16] | [18] | [20]
inactive: all other assays above

O=C(OCc1ccccc1)C(=O)OCc1ccccc1
not listed: [11] | [14] | [16] | [18] | [19] | [20]
inactive: all other assays above

CC(C)(C)c1cc(CCC(=O)NN)cc(C(C)(C)C)c1O
active: [2] 10.2 µM
not listed: [14] | [15] | [18]
inactive: all other assays above

CC[Si](OC(C)=O)(OC(C)=O)OC(C)=O
active: [2] 6.28 µM | [13] 33.8 µM
not listed: [14] | [15] | [16] | [18] | [19] | [20]
inactive: all other assays above

CCO[Si](CCCS)(OCC)OCC
not listed: [13] | [14] | [15] | [16] | [18] | [19]
inactive: all other assays above

CCCCCCCCCCCCCOS(=O)(=O)O
active: [3] 7.4 µM
not listed: [14] | [15] | [16] | [18] | [20]
inactive: all other assays above
